From the supplement of paper PMC12494721
Where a name gives a salt, the structure may show the parent alone.

Columns and labels:
Conditions in all cases: 20 µM; incubation time: 27 h, anaerobic, 37 °C;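 for the amine columns active = adjusted P below 0.05 in both replicates with a change the same way and a mean fold change under 0.8 or over 1.25; inactive = the rest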
[1] = tested on: Clostridium sporogenes DSM 1664; assay: growth (OD595) fold change vs plate DMSO controls (fold change (ratio)); higher = more growth
Outline: (§1)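 The measure reported is growth, taken as fold change against the median of DMSO controls on the same plate. Anaerobic mGAM cultures in 96-well plates (27 h, 37 °C) were read at 595 nm, blank-subtracted, corrected for compound background using 20 µM compound solutions in water, and multiplied by a calibration factor of 5 to give OD. Any fold change above 1.5 became NA, and 2 biological replicates were averaged.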

Escherichia coli IAI1 [2] = assay: as above
Outline: as §1

[3] = tested on: Klebsiella aerogenes DSM 30053; assay: as above
Outline: as §1

[4] = tested on: Ruminococcus gnavus DSM 108212; assay: as above
Outline: as §1

[5] = tested on: Klebsiella aerogenes DSM 30053; assay: fold change of Histamine concentration vs plate DMSO controls (fold change (ratio)); higher = more amine produced, active = hit call of the paper (significant change in both replicates, either direction)
Outline: (§2)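 Amine values are fold changes relative to DMSO-only wells on the same plate. They derive from 27 h, 37 °C anaerobic mGAM cultures of four gut bacterial strains in 80 µL wells, dosed at 20 µM final, or 50 µM final for sweeteners. Extraction of the whole culture, LC–triple-quadrupole MS in dynamic MRM mode, external calibration curves and within-batch drift correction were used, with 2 biological replicates averaged.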

[6] = tested on: Clostridium sporogenes DSM 1664; assay: fold change of Tryptamine concentration vs plate DMSO controls (fold change (ratio)); higher = more amine produced, active = hit call of the paper (significant change in both replicates, either direction)
Outline: as §2

[7] = tested on: Ruminococcus gnavus DSM 108212; assay: as above
Outline: as §2

Escherichia coli IAI1 [8] = assay: fold change of Putrescine concentration vs plate DMSO controls (fold change (ratio)); higher = more amine produced, active = hit call of the paper (significant change in both replicates, either direction)
Outline: as §2

[9] = tested on: Klebsiella aerogenes DSM 30053; assay: as above
Outline: as §2

Escherichia coli IAI1 [10] = assay: fold change of Cadaverine concentration vs plate DMSO controls (fold change (ratio)); higher = more amine produced, active = hit call of the paper (significant change in both replicates, either direction)
Outline: as §2

[11] = tested on: Klebsiella aerogenes DSM 30053; assay: as above
Outline: as §2

[12] = tested on: Ruminococcus gnavus DSM 108212; assay: fold change of 2-Phenylethylamine concentration vs plate DMSO controls (fold change (ratio)); higher = more amine produced, active = hit call of the paper (significant change in both replicates, either direction)
Outline: as §2

Structure (SMILES)	growth [1]	growth (Escherichia coli IAI1 [2])	growth [3]	growth [4]	fold change of Histamine concentration [5]	fold change of Tryptamine concentration [6]	fold change of Tryptamine concentration [7]	fold change of Putrescine concentration (Escherichia coli IAI1 [8])	fold change of Putrescine concentration [9]	fold change of Cadaverine concentration (Escherichia coli IAI1 [10])	fold change of Cadaverine concentration [11]	fold change of 2-Phenylethylamine concentration [12]
C=C[C@H]1CN2CC[C@H]1C[C@H]2[C@H](OC(=O)OCC)c1ccnc2ccc(OC)cc12 [Quinine ethyl carbonate]	1.08	1.01	1.01	0.915	0.967 (inactive)	1.01 (inactive)	0.955 (inactive)	1.03 (inactive)	0.985 (inactive)	1.01 (inactive)	0.993 (inactive)	1.03 (inactive)
CCOCN(C(=O)CCl)c1c(C)cccc1CC	0.867	1.01	0.997	1.08	1.01 (inactive)	1.06 (inactive)	1.01 (inactive)	0.901 (inactive)	0.941 (inactive)	0.88 (inactive)	1 (inactive)	1.02 (inactive)
C[C@]12CCC(=O)C=C1CC[C@@H]1[C@@H]2C(=O)C[C@]2(C)C(=O)CC[C@@H]12 [Adrenosterone]	1.1	1.04	1.01	1	0.94 (inactive)	1.02 (inactive)	1.07 (inactive)	1.09 (inactive)	0.998 (inactive)	1.01 (inactive)	1.02 (inactive)	1.07 (inactive)
CC1(C)[C@H](C(=O)O[C@H](C#N)c2cccc(Oc3ccccc3)c2)[C@@H]1C=C(Br)Br	1.12	0.981	0.998	1.02	1.02 (inactive)	0.958 (inactive)	0.967 (inactive)	0.983 (inactive)	1.01 (inactive)	0.989 (inactive)	1 (inactive)	0.915 (inactive)
CC(=O)O[C@H]1C[C@H](O[C@H]2[C@@H](O)C[C@H](O[C@H]3[C@@H](O)C[C@H](O[C@H]4CC[C@@]5(C)[C@H](CC[C@@H]6[C@@H]5C[C@@H](O)[C@]5(C)[C@@H](C7=CC(=O)OC7)CC[C@]65O)C4)O[C@@H]3C)O[C@@H]2C)O[C@H](C)[C@H]1O[C@@H]1O[C@H](CO)[C@@H](O)[C@H](O)[C@H]1O [Lanatoside C]	1.01	0.957	0.998	1.12	0.992 (inactive)	0.962 (inactive)	1.07 (inactive)	1.09 (inactive)	0.991 (inactive)	1.02 (inactive)	0.996 (inactive)	1.1 (inactive)
COc1cc(C)c(C(=O)c2c(OC)ccc(Br)c2C)c(OC)c1OC	1.04	1.05	1.04	1.1	0.967 (inactive)	0.978 (inactive)	1.01 (inactive)	1.02 (inactive)	1.02 (inactive)	1.07 (inactive)	1.01 (inactive)	1 (inactive)
COP(=O)(OC)OC=C(Cl)Cl	1.05	1.03	0.995	1.07	0.89 (inactive)	1.05 (inactive)	1.06 (inactive)	0.985 (inactive)	0.921 (inactive)	0.964 (inactive)	1.06 (inactive)	1.07 (inactive)
C=CCN1CC[C@]23c4c5ccc(O)c4O[C@H]2C(=O)CC[C@@]3(O)[C@H]1C5 [Naloxone hydrochloride]	1.22	1.04	1.03	1.24	1.04 (inactive)	1.01 (inactive)	0.998 (inactive)	1.02 (inactive)	0.997 (inactive)	0.994 (inactive)	0.997 (inactive)	0.985 (inactive)
C[C@]12CC[C@H](O)C[C@H]1CC[C@@H]1[C@@H]2CC[C@]2(C)[C@@H](C3=CC(=O)OC3)CC[C@]12O [Digitoxigenin]	1.02	1.02	0.986	1	1.06 (inactive)	1.05 (inactive)	1.02 (inactive)	1.03 (inactive)	1.01 (inactive)	1.01 (inactive)	0.989 (inactive)	1.03 (inactive)
C[C@]12Cc3c[nH]nc3C[C@@H]1CC[C@@H]1[C@@H]2CC[C@@]2(C)[C@H]1CC[C@]2(C)O [Stanozolol]	1.18	0.985	1.1	1.05	0.911 (inactive)	0.973 (inactive)	0.976 (inactive)	0.981 (inactive)	0.99 (inactive)	0.959 (inactive)	1.02 (inactive)	1 (inactive)
O=C1C2CC=CCC2C(=O)N1SC(Cl)(Cl)Cl (configuration not stated)	0.923	1.04	0.972	0.931	1.02 (inactive)	1.04 (inactive)	1.04 (inactive)	1 (inactive)	0.956 (inactive)	0.806 (inactive)	0.999 (inactive)	1.05 (inactive)
CCc1cc(C)cc(CC)c1-c1c(OC(=O)C(C)(C)C)n2n(c1=O)CCOCC2	0.933	1.05	0.985	0.919	0.979 (inactive)	1.11 (inactive)	0.99 (inactive)	1.02 (inactive)	1.01 (inactive)	1.05 (inactive)	0.994 (inactive)	0.985 (inactive)
CN1C(=O)CCS(=O)(=O)C1c1ccc(Cl)cc1 (configuration not stated) [Chlormezanone]	1.13	0.97	1.02	0.846	1 (inactive)	0.944 (inactive)	1.05 (inactive)	0.986 (inactive)	1.01 (inactive)	0.984 (inactive)	1.01 (inactive)	1.06 (inactive)
N#Cc1nn(-c2c(Cl)cc(C(F)(F)F)cc2Cl)c(N)c1[S+]([O-])C(F)(F)F (configuration not stated)	1.16	0.982	0.977	1.02	1.1 (inactive)	1.13 (inactive)	1.06 (inactive)	1.05 (inactive)	1.05 (inactive)	0.937 (inactive)	1.08 (inactive)	1.27 (inactive)
CNC(=O)Oc1ccc2c(c1)[C@]1(C)CCN(C)[C@@H]1N2C [Eserine hemisulfate salt]	1.02	1.06	0.988	1.05	1.04 (inactive)	1.02 (inactive)	1.03 (inactive)	1.06 (inactive)	0.996 (inactive)	0.999 (inactive)	0.975 (inactive)	1.05 (inactive)
CO/C=C(/C(=O)OC)c1ccccc1COc1cccc(C(F)(F)F)n1	1.04	1.03	1.05	0.952	0.977 (inactive)	1.02 (inactive)	0.996 (inactive)	1.06 (inactive)	1 (inactive)	1 (inactive)	1 (inactive)	0.98 (inactive)
CC[C@@H](CO)NC(=O)[C@@H]1C=C2c3cccc4[nH]cc(c34)C[C@H]2N(C)C1 [Methylergometrine maleate]	1.08	1.03	1	1.11	1.03 (inactive)	1.03 (inactive)	1.02 (inactive)	0.965 (inactive)	1.01 (inactive)	0.996 (inactive)	1 (inactive)	1.02 (inactive)
CCN(CC)N=O [NDEA (N-nitrosodiethylamine)]	1.13	1.04	1.09	1.04	0.928 (inactive)	1 (inactive)	1.01 (inactive)	1.01 (inactive)	0.999 (inactive)	1.03 (inactive)	1.01 (inactive)	1.01 (inactive)
CO[C@]12C[C@@H](COC(=O)c3cncc(Br)c3)CN(C)[C@@H]1Cc1cn(C)c3cccc2c13 [Nicergoline]	0.937	1	1.03	0.96	0.955 (inactive)	0.994 (inactive)	0.968 (inactive)	0.98 (inactive)	0.99 (inactive)	0.908 (inactive)	1.02 (inactive)	0.888 (inactive)
O=C(NCCc1ncc(C(F)(F)F)cc1Cl)c1ccccc1C(F)(F)F	1.04	1.04	1.16	1.22	0.918 (inactive)	0.969 (inactive)	1.04 (inactive)	0.983 (inactive)	1.03 (inactive)	0.972 (inactive)	1.04 (inactive)	1.02 (inactive)
CC(=O)OCC(=O)[C@H]1CC[C@H]2[C@@H]3CC[C@H]4C[C@H](O)CC[C@]4(C)[C@H]3C(=O)C[C@]12C [Alfadolone acetate]	0.985	1.26	0.997	1.11	1.03 (inactive)	1.04 (inactive)	1.02 (inactive)	1.22 (inactive)	0.981 (inactive)	1.03 (inactive)	0.977 (inactive)	1.01 (inactive)
CCNc1nc(Cl)nc(NC(C)C)n1	1.02	1.02	1	1.06	1.03 (inactive)	0.98 (inactive)	1.06 (inactive)	0.961 (inactive)	0.971 (inactive)	0.849 (inactive)	1 (inactive)	1.1 (inactive)
Cc1cccc(C)c1NC(=O)CN1CCCC1=O [Nefiracetam]	1.01	0.985	1.02	1.06	0.973 (inactive)	1.04 (inactive)	1.01 (inactive)	0.988 (inactive)	1.01 (inactive)	1.01 (inactive)	1 (inactive)	1.01 (inactive)
CCCC(Cn1cncn1)c1ccc(Cl)cc1Cl (configuration not stated)	0.931	0.973	1.02	0.977	1.02 (inactive)	1.01 (inactive)	0.984 (inactive)	1.02 (inactive)	1.02 (inactive)	0.965 (inactive)	0.997 (inactive)	0.953 (inactive)
NC(=O)CN1CC(O)CC1=O (configuration not stated) [Oxiracetam]	0.902	0.994	0.98	0.915	1 (inactive)	1.14 (inactive)	1.1 (inactive)	0.941 (inactive)	0.865 (inactive)	0.876 (inactive)	1.07 (inactive)	1.14 (inactive)
CCNCC(O)c1cccc(O)c1 (configuration not stated) [Etilefrine hydrochloride]	0.977	0.971	0.996	0.981	1.05 (inactive)	1.03 (inactive)	0.959 (inactive)	0.997 (inactive)	1.01 (inactive)	0.991 (inactive)	0.987 (inactive)	0.949 (inactive)
